About 100 (0.036%) of roughly 280,000 compounds were called active. Not shown: some 11% with an inconclusive outcome. The sample as a whole holds a higher share of actives than the screen did. Unmarked numbers belong to inactive results. Calls come from the whole dose curve; as a rule, active = well fitted inhibition curve with a large enough effect in the signal ratio, with a control signal flat (not every such curve was filed as active); inconclusive = small, poorly fitted or top-dose-only effect, or effect the other way, or a change in a side signal; inactive = no such curve, though single readings can be large or run the other way; the % refers to the signal ratio.
% is set by controls: 0 for no effect and ±100 for the full control effect.

The target of this assay is Muscleblind-like protein 1 (Homo sapiens) (UniProt Q9NR56). The assay can be described thus: qHTS Assay for Inhibitors of MBNL1-poly(CUG) RNA binding. The conditions noted are these: TR-FRET MBNL1-His/biotin-(CUG)12 binding, 665/545 ratio; series mostly up to 57.5 µM; activity change, negative = inhibition: at the top concentration. The text has this: NIH Chemical Genomics Center [NCGC] NIH Molecular Libraries Probe Production Centers Network [MLPCN] MLPCN Grant: R03 MH087421-01 Assay Submitter (PI): Charles Thornton NCGC Assay Overview: Expanded CTG repeats in the 3' untranslated region of the DM protein kinase (DMPK) gene causes type I myotonic dystrophy (DM1). DM1 is a multi-systemic disease with a prevalence of 1/7000. Clinical features include myotonia, progressive muscle weakness and wasting, cardiac arrhythmia, insulin resistance, hypersomnolence, cataracts, and other symptoms. The pathogenic effect of expanded CTG repeats stems from deleterious effects of the mutant transcript. CUGexp mRNA accumulates in nuclear foci and sequesters proteins of the muscleblind family, of which MBNL1 is the most common family member in skeletal muscles. The binding interaction between MBNL1 and CUGexp tracts leads to deregulation of alternative splicing and is therefore a key molecular step in the pathogenesis of DM1. To target this binding interaction, we optimized a protein-RNA binding assay in 1536-well format for identification of small molecule inhibitors of biotinylated (CUG)12 and his-tagged MBNL1 binding. Protein-RNA complex of MBNL1-His and Biotin-(CUG)12 captures the detection reagents terbium-labeled anti-His antibody and streptavidin conjugated XL665. This brings the terbium label within close proximity to XL665 to allow time-resolved fluorescence resonance energy transfer (TR-FRET). Inhibitors of MBNL1-(CUG)12 binding will disrupt TR-FRET.
Sequence of Muscleblind-like protein 1 (Homo sapiens) (Q9NR56 whole entry, looked up): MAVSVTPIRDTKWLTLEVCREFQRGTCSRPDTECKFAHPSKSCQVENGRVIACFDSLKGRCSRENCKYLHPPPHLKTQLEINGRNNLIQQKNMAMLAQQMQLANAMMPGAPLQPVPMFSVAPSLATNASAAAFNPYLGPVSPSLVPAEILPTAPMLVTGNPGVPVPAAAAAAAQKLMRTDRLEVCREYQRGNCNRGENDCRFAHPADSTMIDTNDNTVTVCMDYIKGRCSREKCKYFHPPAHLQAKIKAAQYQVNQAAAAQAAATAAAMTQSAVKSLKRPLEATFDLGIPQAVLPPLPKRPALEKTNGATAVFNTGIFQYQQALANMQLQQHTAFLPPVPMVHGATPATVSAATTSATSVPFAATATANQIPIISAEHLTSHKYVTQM
NCGC Assay Protocol Summary: This is a TR-FRET binding assay with MBNL1-His and Biotin-(CUG)12 RNA. The assay uses a ratiometric measurement. In the presence of MBNL1-(CUG)12 complex, the excitation energy is transferred to the XL665 acceptor label, causing emission at 665nm, while the 545nm donor signal […]. Data were normalized to the controls for basal activity (buffer only) and 100% activity (with MBNL1-(CUG)12). […] The final titration was 92 nM to 58 uM. (3) Add 1 ul of terbium labeled anti-His antibody (0.055 ng/ul final concentration) (4) Add 1 ul of streptavidin-XL665 (5 nM final concentration) (5) Incubate 60 min at room temperature (6) Detect the assay plate in a EnVision plate reader (PerkinElmer) with Ex=340 nm, Em1=665 nm and Em2=545 nm. Keywords: mytonic dystrophy type I, DM1, muscleblind like 1, MBNL1, CUG expansion, protein-RNA binding inhibitor, high throughput screening, MLSMR, MLSCN, NIH Roadmap, qHTS and NCGC
For the molecule `COc1ccccc1NC(=O)C1CCN(C(=O)c2ccc(C(C)(C)C)cc2)CC1`, the “activity change, negative = inhibition” value is 1.38%. For `Cc1ccc(OCC(=O)NC(C)c2ccccc2)cc1C` (stereo not drawn), the “activity change, negative = inhibition” value was -0.996%. Consider `COc1ccc(-c2cc(C(=O)N3CCN(Cc4ccc5c(c4)OCO5)CC3)on2)cc1OC`, for which the “activity change, negative = inhibition” value was -16.9%. For the molecule `CNC(=O)c1sc(Nc2ccc(OCc3ccccc3)cc2)nc1C`, the “activity change, negative = inhibition” value is 5.13%.

On to `COc1cccc(CNS(=O)(=O)c2ccc3c(c2)CC(C)N3C(C)=O)c1` (stereo not drawn), for which the “activity change, negative = inhibition” value is -2.37%. `O=C(c1ccccc1)N1CCC(CC2CC(c3ccc(Cl)cc3)=NO2)(C(=O)NCC2CCCCC2)CC1` (stereo not drawn): the “activity change, negative = inhibition” value is 1.1%.

On to `CCOC(=O)C1(CCOc2ccccc2)CCN(Cc2cc(OC)cc(OC)c2)CC1`, for which the “activity change, negative = inhibition” value was -2.55%. For the molecule `O=C(c1ccco1)N1CCN(Cc2cccc(C(F)(F)F)c2)CC1`, the “activity change, negative = inhibition” value was -2.19%. With `CN(C)C(=O)CCC(=O)N1CCCCC1C(=O)Nc1ccc(Oc2ccccc2F)cc1` (stereo not drawn), the “activity change, negative = inhibition” value was 4.61%. As to `Cc1ccc(S(=O)(=O)N2CCN=C2SCc2c(F)cccc2Cl)cc1`, the “activity change, negative = inhibition” value is -8.21%.

As for `Cc1cccc(C(=O)N2CCCC(Nc3ccc(C(C)C)cc3)C2)n1` (stereo not drawn), the “activity change, negative = inhibition” value is -2.61%. Then `Cc1ccc2nc(SCC(=O)NC3CCCC3)[nH]c2c1`, with 2.22%; and `Cc1[nH]c(C)c(S(=O)(=O)N2CCN(c3cccc(C(F)(F)F)c3)CC2)c1C(=O)N1CCCC1`, with -7.48%; and `CS(=O)(=O)N(CC(=O)N1CCOCC1)c1cccc(Cl)c1Cl`, with -5.06%. For `COc1ccc(C)cc1Nc1n[n+](-c2ccccc2)c(-c2cccc(Cl)c2Cl)s1`, the “activity change, negative = inhibition” value was 3.46%. Turning to `CCc1ccc(OCC(=O)NCC(c2ccc(Cl)cc2)N2CCCCC2)cc1` (stereo not drawn), the “activity change, negative = inhibition” value was -1.64%. For `Cc1c(C(=O)NCC(c2ccco2)N2CCCC2)oc2ccc(Cl)cc12` (stereo not drawn) the value was -0.589%. For `N#Cc1ccccc1S(=O)(=O)N1CCN(C(=O)c2cc(-c3ccccc3)nn2-c2ccccc2)CC1` the value was -1.69%; for `CCCCC(C(=O)NC(C)(C)C)N(Cc1ccccc1)C(=O)c1snc(C(N)=O)c1N` (stereo not drawn), 14.6%. As to `CS(=O)(=O)Nc1cccc(C2=NN(C(=O)c3cccc(F)c3)C(c3cccs3)C2)c1` (stereo not drawn), the “activity change, negative = inhibition” value was -1.54%. Turning to `O=C(O)c1ccc2c(=O)n3c(nc2c1)/C(=C/c1ccc(OC(F)F)cc1OC(F)F)CC3`, the “activity change, negative = inhibition” value was 13.4%. In the case of `COc1ccc(OC)c(CCNC(=O)c2nn(C)c3c2CS(=O)(=O)c2ccccc2-3)c1`, the “activity change, negative = inhibition” value was -0.308%. As for `COc1ccc(CNS(=O)(=O)c2ccc(NC(=O)N3CCCCC3)cc2)cc1`, the “activity change, negative = inhibition” value was -0.189%. Turning to `COc1ccc2[nH]c(=O)c(CN(Cc3cccnc3)S(=O)(=O)c3ccccc3F)cc2c1`, the “activity change, negative = inhibition” value is -1.3%. As for `O=C1CCN(Cc2ccccc2)CCN1[C@H](CSc1ccccc1)c1ccccc1`, the “activity change, negative = inhibition” value is 0.153%.

Consider `Cc1cc2c(c(=O)n1Cc1ccccc1)C1O[C@](CCCCN3C(=O)c4ccccc4C3=O)(Cc3ccccc31)O2`, for which the activity change, negative = inhibition is 41.3% [at 11.5 µM].

On to `COc1ccc(NC(=O)c2sc3nc(C)nc(N4CCN(c5ccccn5)CC4)c3c2C)c(OC)c1`, for which the “activity change, negative = inhibition” value is 3.85%. Then `CCCCc1nc2cc(C(=O)N3CCCCC3CCO)ccc2o1` (stereo not drawn), with -5.36%.

As for `CCn1c(=S)sc2c(=O)n(CC(=O)Nc3cccc(Br)c3)c(C)nc21`, the “activity change, negative = inhibition” value was 15.9%. For the molecule `CSc1ccccc1OCc1cc(C(=O)N(C)CCc2c(C)n[nH]c2C)no1`, the “activity change, negative = inhibition” value is -8.57%.

`C=CCc1cccc(/C=N/NC(=O)COc2ccc(-n3cnnn3)cc2)c1O`: the “activity change, negative = inhibition” value was -7.5%.

For `CCOc1ccc(NC(=O)C2CCN(C(=O)N3CCOc4ccccc43)CC2)cc1`, the “activity change, negative = inhibition” value is -1.3%.

As for `CCCC[C@]12Cc3cc(OC)c(OC)cc3C(O1)C1=C(CC3(CCCCC3)OC1=O)O2`, the activity change, negative = inhibition is -1.93% [at 11.5 µM]. For `COc1ccc(Oc2cn[nH]c2-c2ccc(OC)cc2O)cc1` the value was -3.69%; for `CCOC(=O)N1CCC(N2Cc3cccc(C(=O)Nc4c(C)cccc4CC)c3C2=O)CC1`, -1.3%; for `CC(C)CN(Cc1c(O)ccc2c(=O)c(-c3ccccc3)coc12)CC(C)C`, 0.152%.

For `CC(C)c1ccc(NC(=O)C2CCCN(S(=O)(=O)c3cccnc3)C2)cc1` (stereo not drawn), the “activity change, negative = inhibition” value is -8.69%. For `COc1ccc(NC(=O)c2cccc3c2C(=O)N(CC2CCCO2)C3)cc1OC` (stereo not drawn) the value was 3.25%; for `COc1ccc2c3c(c(=O)oc2c1)C1O[C@](CCCCN2C(=O)c4ccccc4C2=O)(Cc2c1ccc1ccccc21)O3`, -13% [at 11.5 µM]. For `CC1CCCN(CCCNC(=O)CN2C(=O)COc3ccc(S(=O)(=O)N4CCOCC4)cc32)C1` (stereo not drawn) the value was 0.952%; for `COc1cccc(OCC(O)CNC(=O)c2oc3c(C)c(C)ccc3c2C)c1` (stereo not drawn), 0.794%; for `O=C(NCc1ccccc1)c1onc(CSc2nc3ccccc3[nH]2)c1C(=O)NCc1ccccc1`, -6.08%. For the molecule `COc1cc(C(=O)NCc2cc3cc(Cl)ccc3n2C)cc(OC)c1OC`, the “activity change, negative = inhibition” value is -0.0457%. As to `O=C(Nc1ccc(S(=O)(=O)N2CCCCCC2)cc1)c1c(F)cccc1F`, the “activity change, negative = inhibition” value is -3.12%.

For the molecule `COc1cc(C(=O)NCC2(c3ccccc3)CCCC2)ccc1OC(C)C`, the “activity change, negative = inhibition” value is 2.79%.

With `COc1cccc(CNC(=O)Cn2c(=O)oc3cc(S(=O)(=O)N4CCCCC4)ccc32)c1`, the “activity change, negative = inhibition” value is 0.231%. As for `O=C(Nc1ccc(F)cc1)c1ccc(S(=O)(=O)NCc2cccnc2)cc1`, the “activity change, negative = inhibition” value was 2.75%. Turning to `CCOc1c(OC)cccc1C(=O)NCC1(c2ccccc2)CCCC1`, the “activity change, negative = inhibition” value is 2.88%.

The record behind these values is PubChem BioAssay AID2675 (National Center for Advancing Translational Sciences (NCATS), 2010).
